# Test results: ChEMBL document CHEMBL4513216, “Probing the Open Global Health Chemical Diversity Library for Multistage-Active Starting Points for Next-Generation Antimalarials” (ACS Infect Dis, 2020)
# In all, about 69,000 compounds went through this assay and about 8,600 (12%) showed an effect of 50% or more. The entries come from a sample that favours strong results as a whole.
# Tested on: Plasmodium berghei
# Assay: Screen against P. berghei liver stage (PbLuc), transformed with Luciferase, at 10uM
# Type: functional, HepG2
# Details: tested at 10 uM
row,Structure (SMILES),INHIBITION
1,CCCN1CCC(c2nc3ccc(NCc4ccccc4)cn3n2)CC1,61.1%
2,COC(=O)c1ccc(N(C(=O)c2cccnc2C)C(C)C)c(C)c1,-4.63%
3,O=C(c1cnccn1)N1CCN2C[C@H](OCc3ccccn3)C[C@H]2C1,-0.182%
4,COCc1nc(C(=O)N2CCCC(n3ccnc3)C2)cs1 (stereo not given),59%
5,Cc1cc(C2CCC2)nc(N2CCN(Cc3nccn3C)CC2)n1,84.1%
6,Cc1noc(C)c1Cc1nc(N(C)C)no1,19.9%
7,OCCOc1ccc(NCc2cccc3cn[nH]c23)cn1,-1.45%
8,O=C(c1cc(Cl)c2c(c1)OCCCO2)N(CC1CCOC1)C1CC1 (stereo not given),30.9%
9,Cn1nc(C(=O)NN2CCOCC2)c(Cl)c1C(F)(F)F,-23%
10,CN(C)c1cccc(C(=O)N2CCC(c3n[nH]c(C4CC4)n3)CC2)c1,13.3%
11,O=C(NC1CCS(=O)(=O)C1)c1cn(C2CC2)c(=O)c2ccccc12 (stereo not given),43.9%
12,Cc1ccc(N2CC[C@H]3C[C@H](C(=O)NCc4ccco4)O[C@H]3C2)nn1,14.5%
13,CCn1cnnc1CNC(=O)Cc1ccc2c(c1)OCCO2,1.78%
14,CC(C)N1CCO[C@@H]2CN(C(=O)NCc3ccccc3)CC[C@@H]2C1,32.1%
15,CCc1nc(C)c(CN2CCOC(Cc3cccc4ccccc34)C2)[nH]1 (stereo not given),18.6%
16,Cc1c[nH]nc1C1CCN(C(=O)CC2CCCC2)C1 (stereo not given),-136%
17,CN(C)c1nccnc1C1CCCN(c2cnccn2)C1 (stereo not given),7.75%
18,Cc1csc(CCCNc2ccc(S(N)(=O)=O)cc2C#N)n1,66.5%
19,c1ccc2c(N3CCOC(Cn4cccn4)C3)ncnc2c1 (stereo not given),4.48%
20,O=C1[C@@H]2CC[C@@H](CN(S(=O)(=O)c3ccccc3)C2)N1Cc1cscn1,25.1%
21,Cc1cccc(CN2CC[C@H]3C[C@H](C)O[C@@H]3C2)n1,56.7%
22,COc1ccc(CCCN2C(=O)O[C@@H]3CN(C4CCOCC4)C[C@@H]32)cc1,34.9%
23,COc1cc(OC)cc(-c2cc(CN)nc3ccnn23)c1,-18.2%
24,Cn1cc(CN2CCCC23CCN(C(=O)c2ccsc2)CC3)cn1,-16.1%
25,CC(C)c1cc(NC(=O)CNC2CCc3ncnn3C2)on1 (stereo not given),65.3%

row,Structure (SMILES),INHIBITION
1,Cc1ccc(CN2CCOCC3(CCN(Cc4cccs4)C3)C2)o1 (stereo not given),-34%
2,Cc1cccc(OCCNC(=O)CN2CCCC2Cn2cncn2)c1 (stereo not given),12.7%
3,CC(C)[C@H]1CN(C(=O)CC2CCC2)C[C@@H]1N(C)C,3.06%
4,c1cnnc(N2CCCC(NCc3cn4ccccc4n3)C2)c1 (stereo not given),27.9%
5,O=C(CN1CCOC(Cn2cccn2)C1)NCCc1cccs1 (stereo not given),6.49%
6,COCC(=O)N1C[C@H]2CCC[C@@]2(COC)C1,85.2%
7,CC(C)OCc1ncn2c1CN(Cc1ccc(F)cc1)CCC2,9.67%
8,Cc1nc(N2CCCC2)nc2c1CN(C(=O)N(C)C)CC2,37.1%
9,CC(C)CC(=O)Nc1ccc2c(c1)ncn2CC(=O)NCCN(C)C,32.4%
10,CNS(=O)(=O)c1cccc(C(C)NCc2ccc(C)c(C)c2)c1 (stereo not given),62.8%
11,Cc1n[nH]cc1CNC1CCN(c2ccccc2)CC1,49.9%
12,Clc1snnc1CN1CCCC(Cn2cncn2)C1 (stereo not given),62.1%
13,O=C(Nc1ncn(CC(=O)N2CCCCCC2)n1)C1CCCC1,2.7%
14,Cc1cccc(C(Nc2nccc(-c3ccc(C)nc3C)n2)C2CC2)n1 (stereo not given),-11.2%
15,CC(C)CCn1cc(C(C(=O)O)N2CCSCC2)cn1 (stereo not given),17.6%
16,CC(=O)N1CCC(C)(c2cc(C(=O)NCC3CC3)nc(C)n2)CC1,9.075%
17,CN1CC(C(=O)Nc2ccc(OCC(F)(F)C(F)F)nc2)CC1=O (stereo not given),-14.6%
18,CCc1nc(CC(=O)N2CCn3c(C)nnc3C2)cs1,27.45%
19,O=C(N1CCOCC1)[C@@]12CCO[C@@H]1CCN(C1CCC1)C2,16.8%
20,CN1CC2(CCCN(CCOCc3ccccc3)C2)OC1=O (stereo not given),8.08%
21,CCN1C[C@H]2[C@@H](C1)N(C(=O)Cc1ccsc1)CC[C@H]2OC,-9.74%
22,Cc1cccc(CN2C(=O)CCC23CCN(C(=O)N2CCCC2)CC3)n1,18.6%
23,Cc1ccc(-n2nc(C)cc2N)nn1,-24.2%
24,COc1ccc(NC(=O)CSc2nc(C)cc(C)n2)cn1,-5.69%
25,COc1nccnc1N1C[C@H]2CC[C@@H](C1)N(CC=C(C)C)C2=O,6.83%

row,Structure (SMILES),INHIBITION
1,Cc1cnccc1CN1CC[C@H](Oc2cccc(F)c2)[C@@](C)(O)C1,48.6%
2,Cc1ccc(N2CCN(Cc3ccccc3)C3(CCNCC3)C2=O)cn1,8.31%
3,Cc1noc(CN(C)CC2CCCN(CCc3ccc(Cl)cc3)C2)n1 (stereo not given),58.5%
4,Cc1ccc(CN2CCC3(CCCN3S(C)(=O)=O)CC2)s1,25.8%
5,C[C@H](NC(=O)N1CCC(Cc2ccccc2)CC1)C(=O)O,27.5%
6,COC(CNC(=O)NCc1c(C)cc(C)[nH]c1=O)c1ccccc1 (stereo not given),36.1%
7,CN(C)C(=O)N1C[C@H]2CC[C@@H](C1)N(Cc1nnc(-c3ccco3)o1)C2,11.6%
8,Cc1nc(CN2C[C@@H]3CN(C(=O)c4ccnnc4)C[C@@H]3C2=O)cs1,13.6%
9,O=C(NCc1cc(=O)n2c(n1)CN(CC1CC1)CCC2)c1ccsc1,89.2%
10,Cc1ccc(CN2CC[C@@H]3[C@H]2CCC(=O)N3Cc2ccncc2)s1,68.4%
11,CO[C@H]1CN(C(=O)c2ccc3c(c2)OCO3)[C@@H]2COC[C@H]12,1.48%
12,Cn1nnc2c1C(COCc1ccccn1)CN(C(=O)c1ccsc1)C2 (stereo not given),1.9%
13,Cc1[nH]n(C)c2nc(=O)cc(C(F)(F)C(F)(F)F)c1-2,76.3%
14,CC(C)(C#N)C(=O)Nc1nccn1Cc1ccc(Br)cc1,60.1%
15,COC[C@@]12CC[C@@H](N3CCOCC3)C[C@H]1CCN(c1cc(C)ccn1)C2,70.3%
16,CC(C)C(=O)N1CCCC(Cc2ccccn2)C1 (stereo not given),25%
17,Cc1ccccc1NC(=O)NCC(C)(O)c1cccs1 (stereo not given),48.8%
18,Cc1n[nH]c(C)c1CCC(=O)NCC1(O)CCN(c2ccccn2)C1 (stereo not given),3.48%
19,CS(=O)(=O)N1CCc2c(nnn2CC2CC2)C1COCC1CC1 (stereo not given),58.5%
20,COc1ccc(CN2CC[C@H]3[C@H]2CC(=O)N3Cc2cccc(C)n2)cc1,-31.9%
21,O=C(O)CCCc1ccc2c(c1)CC(=O)N2,24.2%
22,C[C@]1(O)CCN(Cc2nccs2)C[C@@H]1Oc1cccc(F)c1,26.3%
23,O=C(c1ccccc1C1CCNC1)N1CCC(N2CCC(O)CC2)CC1 (stereo not given),11.5%
24,O=C(NCCO)c1sc2ncccc2c1C1CNCCO1 (stereo not given),9.98%
25,CN(Cc1ccccn1)C1CC2(CCN(Cc3cccnc3)CC2)C1,33%
